{"source": "paper PMC11006913", "assay_in_all_cases": "PBM; 200 nM protein, PBS", "conditions_in_all_cases": "dsDNA, one strand shown", "key": {"HESX1 [1]": {"target": "HESX1 (Homo sapiens, UniProt Q9UBX0 95-180, R165K)", "sequence (Q9UBX0 95-180 R165K)": "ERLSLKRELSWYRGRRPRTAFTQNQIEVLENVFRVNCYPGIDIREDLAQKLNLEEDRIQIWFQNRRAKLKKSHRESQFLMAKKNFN"}, "HOXB4 [2]": {"target": "HOXB4 (Homo sapiens, UniProt P17483 148-234)", "sequence (P17483 148-234)": "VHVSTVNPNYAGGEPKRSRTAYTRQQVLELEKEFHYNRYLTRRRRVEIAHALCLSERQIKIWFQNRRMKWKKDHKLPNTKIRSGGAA"}, "SHOX [3]": {"target": "SHOX (Homo sapiens, UniProt O15266 103-189)", "sequence (O15266 103-189)": "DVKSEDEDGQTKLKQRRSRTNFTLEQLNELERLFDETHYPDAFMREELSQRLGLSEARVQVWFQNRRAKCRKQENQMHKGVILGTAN"}, "VENTX [4]": {"target": "T1, VENTX (Homo sapiens, UniProt O95231 78-163, R121Q)", "T1 sequence": "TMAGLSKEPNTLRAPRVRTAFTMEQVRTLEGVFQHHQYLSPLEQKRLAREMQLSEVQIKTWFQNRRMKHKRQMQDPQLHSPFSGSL"}, "HOXB9 [5]": {"target": "HOXB9 (Homo sapiens, UniProt P17482 171-250, T197M)", "sequence (P17482 171-250 T197M)": "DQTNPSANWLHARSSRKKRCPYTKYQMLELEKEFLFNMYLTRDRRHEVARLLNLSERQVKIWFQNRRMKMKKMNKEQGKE"}, "HOXA4 [6]": {"target": "HOXA4 (Homo sapiens, UniProt Q00056 201-287, W262R)", "sequence (Q00056 201-287 W262R)": "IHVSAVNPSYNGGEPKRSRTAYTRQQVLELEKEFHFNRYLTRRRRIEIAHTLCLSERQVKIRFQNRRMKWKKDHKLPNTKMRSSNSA"}, "HOXC9 [7]": {"target": "HOXC9 (Homo sapiens, UniProt P31274 178-260, K195R)", "sequence (P31274 178-260 K195R)": "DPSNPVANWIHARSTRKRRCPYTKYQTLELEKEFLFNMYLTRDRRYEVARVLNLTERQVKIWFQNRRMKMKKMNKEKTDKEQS"}, "VENTX [8]": {"target": "T2, VENTX (Homo sapiens, UniProt O95231 78-163)", "T2 sequence": "T1 sequence with Q44R"}, "HOXA7": {"target": "HOXA7 (Homo sapiens, UniProt P31268 116-202)", "sequence (P31268 116-202)": "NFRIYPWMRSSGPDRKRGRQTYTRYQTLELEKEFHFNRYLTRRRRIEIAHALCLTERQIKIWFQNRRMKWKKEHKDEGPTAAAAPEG"}, "ALX4 [9]": {"target": "ALX4 (Homo sapiens, UniProt Q9H161 200-286)", "sequence (Q9H161 200-286)": "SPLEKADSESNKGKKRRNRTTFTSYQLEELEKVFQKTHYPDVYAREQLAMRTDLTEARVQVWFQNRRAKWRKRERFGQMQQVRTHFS"}, "PAX4 [10]": {"target": "T3, PAX4 (Homo sapiens, UniProt O43316 9-242, R200K)", "T3 sequence": "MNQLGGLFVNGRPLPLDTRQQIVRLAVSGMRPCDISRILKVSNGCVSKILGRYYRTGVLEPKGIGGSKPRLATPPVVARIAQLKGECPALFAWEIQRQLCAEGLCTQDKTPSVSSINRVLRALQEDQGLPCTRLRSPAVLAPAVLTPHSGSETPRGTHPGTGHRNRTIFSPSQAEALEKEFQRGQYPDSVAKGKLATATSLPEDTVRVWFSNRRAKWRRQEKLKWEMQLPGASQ"}, "PRRX1": {"target": "PRRX1 (Homo sapiens, UniProt P54821 80-166, F113S)", "sequence (P54821 80-166 F113S)": "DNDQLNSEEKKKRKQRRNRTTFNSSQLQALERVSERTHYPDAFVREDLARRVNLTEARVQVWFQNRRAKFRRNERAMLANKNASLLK"}, "VENTX [11]": {"target": "T4, VENTX (Homo sapiens, UniProt O95231 78-163, Y115F)", "T4 sequence": "T1 sequence with Y38F, Q44R"}, "PAX4 [12]": {"target": "T5, PAX4 (Homo sapiens, UniProt O43316 9-242)", "T5 sequence": "T3 sequence with K192R"}, "HOXB6": {"target": "HOXB6 (Homo sapiens, UniProt P17509 132-218, K202E)", "sequence (P17509 132-218 K202E)": "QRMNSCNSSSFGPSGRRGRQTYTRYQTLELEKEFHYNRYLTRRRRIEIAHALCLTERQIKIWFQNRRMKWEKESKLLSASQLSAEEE"}, "ALX4 [13]": {"target": "ALX4 (Homo sapiens, UniProt Q9H161 200-286, Q225E)", "sequence (Q9H161 200-286 Q225E)": "as the sequence (Q9H161 200-286) above, with Q26E counted along it"}, "HESX1 [14]": {"target": "HESX1 (Homo sapiens, UniProt Q9UBX0 95-180)", "sequence (Q9UBX0 95-180)": "as the sequence (Q9UBX0 95-180 R165K) above, with K71R counted along it"}, "HOXA2 [15]": {"target": "HOXA2 (Homo sapiens, UniProt O43364 129-215, R185T)", "sequence (O43364 129-215 R185T)": "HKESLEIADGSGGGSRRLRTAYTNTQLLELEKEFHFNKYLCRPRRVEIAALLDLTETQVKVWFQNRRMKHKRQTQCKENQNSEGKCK"}, "HOXA4 [16]": {"target": "HOXA4 (Homo sapiens, UniProt Q00056 201-287, R217L)", "sequence (Q00056 201-287 R217L)": "as the sequence (Q00056 201-287 W262R) above, with R17L, R62W counted along it"}, "HOXB9 [17]": {"target": "HOXB9 (Homo sapiens, UniProt P17482 171-250)", "sequence (P17482 171-250)": "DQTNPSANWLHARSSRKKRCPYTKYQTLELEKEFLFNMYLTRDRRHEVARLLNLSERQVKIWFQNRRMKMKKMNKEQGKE"}, "HOXB4 [18]": {"target": "HOXB4 (Homo sapiens, UniProt P17483 148-234, V174I)", "sequence (P17483 148-234 V174I)": "as the sequence (P17483 148-234) above, with V27I counted along it"}, "HOXC9 [19]": {"target": "HOXC9 (Homo sapiens, UniProt P31274 178-260)", "sequence (P31274 178-260)": "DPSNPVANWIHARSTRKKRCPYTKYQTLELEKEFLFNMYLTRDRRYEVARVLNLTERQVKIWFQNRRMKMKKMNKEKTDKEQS"}, "MSX2": {"target": "MSX2 (Homo sapiens, UniProt P35548 130-214, R199I)", "sequence (P35548 130-214 R199I)": "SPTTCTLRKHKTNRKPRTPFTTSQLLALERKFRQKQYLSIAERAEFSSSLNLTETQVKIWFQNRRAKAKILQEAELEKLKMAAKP"}, "ALX1 [20]": {"target": "ALX1 (Homo sapiens, UniProt Q15699 118-204, L144V)", "sequence (Q15699 118-204 L144V)": "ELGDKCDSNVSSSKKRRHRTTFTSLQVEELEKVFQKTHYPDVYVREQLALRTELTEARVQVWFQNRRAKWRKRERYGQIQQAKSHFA"}, "ALX3": {"target": "ALX3 (Homo sapiens, UniProt O95076 139-225, N203Q)", "sequence (O95076 139-225 N203Q)": "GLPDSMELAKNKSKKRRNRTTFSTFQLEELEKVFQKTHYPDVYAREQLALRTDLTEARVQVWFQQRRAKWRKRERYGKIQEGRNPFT"}, "PAX4 [21]": {"target": "T6, PAX4 (Homo sapiens, UniProt O43316 9-242, R200Q)", "T6 sequence": "T3 sequence with K192Q"}, "SHOX [22]": {"target": "SHOX (Homo sapiens, UniProt O15266 103-189, R173C)", "sequence (O15266 103-189 R173C)": "as the sequence (O15266 103-189) above, with R71C counted along it"}, "HOXC9 [23]": {"target": "HOXC9 (Homo sapiens, UniProt P31274 178-260, R193K)", "sequence (P31274 178-260 R193K)": "as the sequence (P31274 178-260) above, with R16K counted along it"}, "HOXA2 [24]": {"target": "HOXA2 (Homo sapiens, UniProt O43364 129-215, R185K)", "sequence (O43364 129-215 R185K)": "as the sequence (O43364 129-215 R185T) above, with T57K counted along it"}, "ALX1 [25]": {"target": "ALX1 (Homo sapiens, UniProt Q15699 118-204, L144R)", "sequence (Q15699 118-204 L144R)": "as the sequence (Q15699 118-204 L144V) above, with V27R counted along it"}}, "note": "Positions count from the first letter of the chain named."}
{"sequence": "GCTAATTA", "values": [{"measurement": "binding signal", "setting": "HESX1 [1]", "value": "13.8 upbm affinity estimate (log intensity, higher = more binding, comparable within an allelic series)"}, {"measurement": "binding signal", "setting": "HOXB4 [2]", "value": "13.6 upbm affinity estimate (log intensity, higher = more binding, comparable within an allelic series)"}, {"measurement": "binding signal", "setting": "SHOX [3]", "value": "13.5 upbm affinity estimate (log intensity, higher = more binding, comparable within an allelic series)"}, {"measurement": "binding signal", "setting": "VENTX [4]", "value": "13 upbm affinity estimate (log intensity, higher = more binding, comparable within an allelic series)"}, {"measurement": "binding signal", "setting": "HOXB9 [5]", "value": "10.2 upbm affinity estimate (log intensity, higher = more binding, comparable within an allelic series)"}, {"measurement": "binding signal", "setting": "HOXA4 [6]", "value": "10.8 upbm affinity estimate (log intensity, higher = more binding, comparable within an allelic series)"}, {"measurement": "binding signal", "setting": "HOXC9 [7]", "value": "12.5 upbm affinity estimate (log intensity, higher = more binding, comparable within an allelic series)"}, {"measurement": "binding signal", "setting": "VENTX [8]", "value": "13.5 upbm affinity estimate (log intensity, higher = more binding, comparable within an allelic series)"}, {"measurement": "binding signal", "setting": "HOXA7", "value": "12.1 upbm affinity estimate (log intensity, higher = more binding, comparable within an allelic series)"}, {"measurement": "binding signal", "setting": "ALX4 [9]", "value": "14.6 upbm affinity estimate (log intensity, higher = more binding, comparable within an allelic series)"}, {"measurement": "binding signal", "setting": "PAX4 [10]", "value": "12.3 upbm affinity estimate (log intensity, higher = more binding, comparable within an allelic series)"}, {"measurement": "binding signal", "setting": "PRRX1", "value": "12 upbm affinity estimate (log intensity, higher = more binding, comparable within an allelic series)"}, {"measurement": "binding signal", "setting": "VENTX [11]", "value": "12.8 upbm affinity estimate (log intensity, higher = more binding, comparable within an allelic series)"}, {"measurement": "binding signal", "setting": "PAX4 [12]", "value": "12.9 upbm affinity estimate (log intensity, higher = more binding, comparable within an allelic series)"}, {"measurement": "binding signal", "setting": "HOXB6", "value": "10.1 upbm affinity estimate (log intensity, higher = more binding, comparable within an allelic series)"}, {"measurement": "binding signal", "setting": "ALX4 [13]", "value": "14.4 upbm affinity estimate (log intensity, higher = more binding, comparable within an allelic series)"}, {"measurement": "binding signal", "setting": "HESX1 [14]", "value": "13.6 upbm affinity estimate (log intensity, higher = more binding, comparable within an allelic series)"}, {"measurement": "binding signal", "setting": "HOXA2 [15]", "value": "14.2 upbm affinity estimate (log intensity, higher = more binding, comparable within an allelic series)"}, {"measurement": "binding signal", "setting": "HOXA4 [16]", "value": "13 upbm affinity estimate (log intensity, higher = more binding, comparable within an allelic series)"}, {"measurement": "binding signal", "setting": "HOXB9 [17]", "value": "11.8 upbm affinity estimate (log intensity, higher = more binding, comparable within an allelic series)"}, {"measurement": "binding signal", "setting": "HOXB4 [18]", "value": "14.3 upbm affinity estimate (log intensity, higher = more binding, comparable within an allelic series)"}, {"measurement": "binding signal", "setting": "HOXC9 [19]", "value": "12.6 upbm affinity estimate (log intensity, higher = more binding, comparable within an allelic series)"}, {"measurement": "binding signal", "setting": "MSX2", "value": "13.5 upbm affinity estimate (log intensity, higher = more binding, comparable within an allelic series)"}, {"measurement": "binding signal", "setting": "ALX1 [20]", "value": "12.4 upbm affinity estimate (log intensity, higher = more binding, comparable within an allelic series)"}, {"measurement": "binding signal", "setting": "ALX3", "value": "8.53 upbm affinity estimate (log intensity, higher = more binding, comparable within an allelic series)"}, {"measurement": "binding signal", "setting": "PAX4 [21]", "value": "12.9 upbm affinity estimate (log intensity, higher = more binding, comparable within an allelic series)"}, {"measurement": "binding signal", "setting": "SHOX [22]", "value": "10.9 upbm affinity estimate (log intensity, higher = more binding, comparable within an allelic series)"}, {"measurement": "binding signal", "setting": "HOXC9 [23]", "value": "12.5 upbm affinity estimate (log intensity, higher = more binding, comparable within an allelic series)"}, {"measurement": "binding signal", "setting": "HOXA2 [24]", "value": "14.1 upbm affinity estimate (log intensity, higher = more binding, comparable within an allelic series)"}, {"measurement": "binding signal", "setting": "ALX1 [25]", "value": "12 upbm affinity estimate (log intensity, higher = more binding, comparable within an allelic series)"}]}
